# Measured values: PubChem BioAssay
# Activity calls are given as the source filed them. Unless noted, how the calls were made is not given here.
# Tests used:
# [1] = test system: Wnt5a (protein binding on small-molecule microarray); assay: small molecules binding Wnt5a protein – biophysical, small-molecule microarray, 635/667 nm fluorescence, primary screen (AID 1142); conditions: 635 nm fluorescence, higher = more signal;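 further: fluorescence read at 667 nm with signal to noise per printed feature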
# [2] = ATP-based viability of Huh7 replicon cells – cell-based, CellTiter-Glo luminescence, basal, 48 h, cytotoxicity control for HCV replication inhibitor project, primary screen (AID 1143); conditions: higher = more signal, called active from +8 up or from −8 down;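 further: Huh7 hepatoma cells carrying a hepatitis C replication reporter with no stimulus; test concentration not given here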
# [3] = Pseudomonas biofilm growth suppression – PAO1 strain, BacTiter-Glo luminescence, LB-PBS, primary screen (AID 1144); conditions: P. aeruginosa PAO1 biofilm, 12 h, higher = more signal
# [4] = basal CRE-LacZ reporter activity in PC12 – cell-based, unstimulated, primary screen (AID 1145); conditions: no forskolin, luminescence, 4.5 h, higher = more signal, called active from +8 up or from −8 down
# [5] = forskolin-driven CRE-LacZ activity in PC12 – cell-based, CRE-LacZ reporter, forskolin-stimulated, primary screen (AID 1146); conditions: luminescence, 4.5 h, higher = more signal, called active from +8 up or from −8 down;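 further: PC12 cells with 6xCRE LacZ reporter stimulated by forskolin 10 µM; beta-galactosidase reporter signal reflecting CREB driven transcription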
# [6] = target: Streptavidin (Streptomyces avidinii) (UniProt P22629); assay: compounds binding control protein streptavidin – biophysical, small-molecule microarray, 635/667 nm fluorescence, artefact control for SMM compound annotation, primary screen (AID 1147); conditions: higher = more signal;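 further: signal reflects streptavidin binding to arrayed compounds as a control protein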
# [7] = probe aInhba binding on compound microarray – biochemical, small-molecule microarray, 635/667 nm fluorescence, primary screen (AID 1148); conditions: higher = more signal;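 further: score merges 667nm spot fluorescence with signal-to-noise for antibody binding to printed compounds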
# Torsin-1A (Homo sapiens) [8] = target: Torsin-1A (Homo sapiens) (UniProt O14656); assay: TOR1A wild-type binding on microarray – cell lysate, small-molecule microarray, lysate, 635/667 nm, primary screen (AID 1149); conditions: COS7 hTOR1A-WT lysate, 635 nm fluorescence, higher = more signal
# Torsin-1A (Homo sapiens) [9] = target: Torsin-1A (Homo sapiens) (UniProt O14656); assay: torsin A mutant lysate binding on microarrays – cell lysate, small-molecule microarray, COS7 lysate, 635/667 nm fluorescence, primary screen (AID 1150); conditions: COS7 hTOR1A mutant lysate, 635 nm fluorescence, higher = more signal;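 further: score pools 667 nm emission and signal to noise measuring lysate protein binding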
# [10] = test system: Sonic hedgehog protein (Shh); assay: Sonic hedgehog microarray binding compounds – biochemical, small-molecule microarray, 635/667 nm fluorescence, primary screen (AID 1151); conditions: 635 nm fluorescence, higher = more signal;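 further: Shh protein binding to compounds spotted on small-molecule microarray slides; score combines spot fluorescence intensity with signal-to-noise across triplicate slides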
# [11] = optical density shifts of acrAB sulA E. coli – strain DRC41, OD650, 48 h, E. coli filamentation inducer project, primary screen (AID 1152); conditions: higher = more signal, called active from +8 up or from −8 down;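 further: E. coli MC1000 strain DRC41 lacking acrAB efflux pump and sulA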
# [12] = probe aLefty1 binding on compound microarray – biochemical, small-molecule microarray, 635/667 nm fluorescence, primary screen (AID 1153); conditions: higher = more signal;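 further: score merges spot fluorescence with signal-to-noise ratio from the scanned slide images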
# [13] = plasmodial surface anion channel blockers, osmotic lysis – cell-based, P. falciparum Indochina, OD700, 1 h, primary screen (AID 1154); conditions: P. falciparum Indochina infected RBC osmotic lysis, higher = more signal, called active from +8 up or from −8 down
# [14] = plasmodial surface anion channel blockers, osmotic lysis – cell-based, P. falciparum Indochina, OD700, 2 h, primary screen (AID 1155);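 further: lysis reports solute entry through the parasite surface anion channel PSAC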; conditions: P. falciparum Indochina infected erythrocytes, higher = more signal, called active from +8 up or from −8 down
# [15] = changes in parasitized red cell lysis, either direction – P. falciparum Indochina, OD700, 3 h, PSAC antagonist project, primary screen (AID 1156); conditions: P. falciparum-infected erythrocytes, osmotic lysis, higher = more signal, called active from +8 up or from −8 down
# [16] = plasmodial surface anion channel blockers, osmotic lysis – cell-based, P. falciparum Indochina, OD700, 18 h, primary screen (AID 1157); conditions: P. falciparum Indochina infected erythrocytes, osmotic lysis OD700, 18 h; higher = more signal, called active from +8 up or from −8 down
# [17] = S6 kinase pathway phospho-S6 level changes – cell-based, A549, cytoblot, luminescence, serum-stimulated, primary screen (AID 1158); conditions: 5 h, higher = more signal;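 further: serum-stimulated A549 lung adenocarcinoma cells; signal is phosphorylated S6 detected by cytoblot immunostaining with HRP secondary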
# [18] = target: NADPH oxidase 2 (Homo sapiens) (UniProt P04839); assay: compounds shifting NOX2 Amplex Red fluorescence – cell-based, HEK293-NOX2, PMA-stimulated, NOX inhibitor project, primary screen (AID 1159); conditions: 45 min, higher = more signal, called active from +8 up or from −8 down; further: test concentration not given here
# [19] = target: NADPH oxidase 4 (Homo sapiens) (UniProt Q9NPH5); assay: compounds shifting NOX4 Amplex Red fluorescence – cell-based, HEK293-NOX4, tetracycline-induced, NOX inhibitor project, primary screen (AID 1160); conditions: HEK293-NOX4, Amplex Red H2O2 fluorescence, 45 min; higher = more signal, called active from +8 up or from −8 down
# [20] = target: NADPH oxidase 5 (Homo sapiens) (UniProt Q96PH1); assay: compounds shifting NOX5 Amplex Red fluorescence – cell-based, HEK293-NOX5, NOX inhibitor project, primary screen (AID 1161); conditions: HEK293-NOX5, ionomycin, 45 min, higher = more signal
# Sequence of NADPH oxidase 5 (Homo sapiens) (Q96PH1 whole entry, looked up): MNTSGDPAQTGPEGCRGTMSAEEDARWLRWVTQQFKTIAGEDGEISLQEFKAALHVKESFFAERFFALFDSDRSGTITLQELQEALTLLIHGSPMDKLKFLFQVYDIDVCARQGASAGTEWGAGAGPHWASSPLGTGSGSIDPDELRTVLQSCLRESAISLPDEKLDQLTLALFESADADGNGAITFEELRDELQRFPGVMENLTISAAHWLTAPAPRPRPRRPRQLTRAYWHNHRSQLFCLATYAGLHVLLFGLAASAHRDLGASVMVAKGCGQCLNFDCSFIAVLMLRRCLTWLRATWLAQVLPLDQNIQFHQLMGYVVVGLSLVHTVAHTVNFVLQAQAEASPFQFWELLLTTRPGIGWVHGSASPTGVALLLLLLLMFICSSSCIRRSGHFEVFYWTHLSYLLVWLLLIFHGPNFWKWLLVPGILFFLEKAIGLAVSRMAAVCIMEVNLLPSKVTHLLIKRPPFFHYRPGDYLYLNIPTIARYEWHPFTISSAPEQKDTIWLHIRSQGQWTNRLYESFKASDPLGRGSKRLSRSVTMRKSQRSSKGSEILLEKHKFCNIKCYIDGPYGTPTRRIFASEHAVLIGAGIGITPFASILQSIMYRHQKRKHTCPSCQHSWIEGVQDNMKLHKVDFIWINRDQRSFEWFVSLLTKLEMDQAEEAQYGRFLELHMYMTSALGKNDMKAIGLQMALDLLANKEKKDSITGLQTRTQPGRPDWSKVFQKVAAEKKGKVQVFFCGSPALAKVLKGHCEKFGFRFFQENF
# Sequence of NADPH oxidase 4 (Homo sapiens) (Q9NPH5 whole entry, looked up): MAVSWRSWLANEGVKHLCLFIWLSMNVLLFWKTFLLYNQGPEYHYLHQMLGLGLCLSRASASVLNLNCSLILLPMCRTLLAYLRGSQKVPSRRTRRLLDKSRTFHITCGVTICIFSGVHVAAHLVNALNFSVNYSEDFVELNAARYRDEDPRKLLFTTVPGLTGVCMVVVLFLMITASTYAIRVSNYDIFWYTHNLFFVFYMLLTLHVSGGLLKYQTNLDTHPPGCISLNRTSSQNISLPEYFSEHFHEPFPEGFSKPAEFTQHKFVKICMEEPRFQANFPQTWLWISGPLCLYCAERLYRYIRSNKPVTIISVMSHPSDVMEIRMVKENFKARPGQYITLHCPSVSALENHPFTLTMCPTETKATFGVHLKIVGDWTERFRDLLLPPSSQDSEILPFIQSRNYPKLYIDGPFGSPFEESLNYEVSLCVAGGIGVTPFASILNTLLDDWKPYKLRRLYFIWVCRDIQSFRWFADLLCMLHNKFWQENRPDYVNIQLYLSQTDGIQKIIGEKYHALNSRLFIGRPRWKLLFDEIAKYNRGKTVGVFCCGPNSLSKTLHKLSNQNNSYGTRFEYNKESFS
# Sequence of Torsin-1A (Homo sapiens) (O14656 whole entry, looked up): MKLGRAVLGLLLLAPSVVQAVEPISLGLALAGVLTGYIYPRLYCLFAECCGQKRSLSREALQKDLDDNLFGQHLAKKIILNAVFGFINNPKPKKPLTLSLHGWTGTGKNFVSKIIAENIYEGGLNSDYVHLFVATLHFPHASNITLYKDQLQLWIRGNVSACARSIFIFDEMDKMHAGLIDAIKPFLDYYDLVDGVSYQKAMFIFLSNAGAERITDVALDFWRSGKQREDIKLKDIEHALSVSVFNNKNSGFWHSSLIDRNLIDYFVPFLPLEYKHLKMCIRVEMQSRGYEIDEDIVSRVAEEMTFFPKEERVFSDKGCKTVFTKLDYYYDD
# Sequence of Streptavidin (Streptomyces avidinii) (P22629 whole entry, looked up): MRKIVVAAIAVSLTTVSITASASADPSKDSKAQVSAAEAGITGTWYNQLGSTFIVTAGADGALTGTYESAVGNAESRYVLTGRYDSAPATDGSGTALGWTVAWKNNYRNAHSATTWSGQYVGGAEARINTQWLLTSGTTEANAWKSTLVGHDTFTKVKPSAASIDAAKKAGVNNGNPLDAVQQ
# Sequence of NADPH oxidase 2 (Homo sapiens) (P04839 whole entry, looked up): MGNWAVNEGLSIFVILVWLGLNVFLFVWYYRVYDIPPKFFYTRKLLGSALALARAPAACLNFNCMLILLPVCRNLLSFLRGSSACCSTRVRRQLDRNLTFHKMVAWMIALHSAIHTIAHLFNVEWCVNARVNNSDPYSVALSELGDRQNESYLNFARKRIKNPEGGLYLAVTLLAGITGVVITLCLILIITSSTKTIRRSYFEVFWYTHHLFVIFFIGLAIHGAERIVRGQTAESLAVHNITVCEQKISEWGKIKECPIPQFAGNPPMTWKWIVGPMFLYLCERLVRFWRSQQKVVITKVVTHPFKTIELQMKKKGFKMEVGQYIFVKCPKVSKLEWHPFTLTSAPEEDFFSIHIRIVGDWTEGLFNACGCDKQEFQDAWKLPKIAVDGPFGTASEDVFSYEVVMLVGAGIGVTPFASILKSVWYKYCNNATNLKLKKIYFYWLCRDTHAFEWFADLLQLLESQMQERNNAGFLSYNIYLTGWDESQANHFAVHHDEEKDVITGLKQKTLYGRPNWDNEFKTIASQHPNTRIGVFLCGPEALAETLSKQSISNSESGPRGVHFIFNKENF
SMILES,composite z-score [1],z-score [2],z-score [3],z-score [4],z-score [5],composite z-score [6],composite z-score [7],composite z-score (Torsin-1A (Homo sapiens) [8]),composite z-score (Torsin-1A (Homo sapiens) [9]),composite z-score [10],z-score [11],composite z-score [12],z-score [13],z-score [14],z-score [15],z-score [16],z-score [17],z-score [18],z-score [19],z-score [20]
COc1cc(C(O)C2C=CC3C(=O)N(c4ccccc4)C(=O)C3N2Nc2ccccc2)cc(OC)c1OC (stereo not given),0.575,-0.685 (inactive),-0.983 (inactive),-0.322 (inactive),0.226 (inactive),1.39,0.38,-0.327,-0.0996,-0.277,-0.915 (inactive),0.501,26.2 (active),12.1 (active),1.18 (inactive),1.73 (inactive),-0.817,-1.61 (inactive),-3.49 (inactive),-3.2
COc1ccc(C(O)C2C=CC3C(=O)N(c4ccccc4)C(=O)C3N2Nc2ccc([N+](=O)[O-])cc2)c2ccccc12 (stereo not given),0.328,-0.8 (inactive),-0.557 (inactive),-0.228 (inactive),-0.838 (inactive),1.86,0.12,0.771,0.163,0.0892,-1.31 (inactive),0.364,9.23 (active),2.13 (inactive),0.722 (inactive),1.12 (inactive),-0.446,-0.273 (inactive),-0.96 (inactive),-1.55
NCCCCCCNC(=O)[C@@H]1C[C@@H]2C(=O)N3CCC[C@H]3C(=O)N2[C@@H]1c1cccc(OCCO)c1,0.587,-0.182 (inactive),0.884 (inactive),-0.386 (inactive),-1.43 (inactive),0.56,-0.024,2.21,1.07,0.513,1.82 (inactive),0.012,4.29 (inactive),-0.643 (inactive),1.53 (inactive),-1.8 (inactive),-0.0015,1.62 (inactive),1.42 (inactive),0.99
COC(=O)[C@@]1(Cc2ccc(OC)cc2)[C@H]2c3cc(C(=O)N(C)C)[nH]c3C[C@H]2CN1C(=O)c1ccccc1,0.117,0.244 (inactive),0.857 (inactive),0.383 (inactive),-0.289 (inactive),0.226,-0.0645,-0.209,-0.369,-0.814,-0.439 (inactive),-0.0969,5.74 (inactive),0.806 (inactive),0.395 (inactive),0.764 (inactive),-0.38,0.371 (inactive),0.602 (inactive),-1.58
CC(C)NC(=O)[C@@H]1c2ccccc2C(=O)N(Cc2ccccc2C(F)(F)F)[C@H]1c1ccc(CO)cc1,-0.0854,-2.26 (inactive),-0.949 (inactive),-0.179 (inactive),1.71 (inactive),-0.962,-0.169,-0.371,0.0029,-0.214,0.0029 (inactive),-0.556,2.58 (inactive),0.0744 (inactive),1.32 (inactive),0.596 (inactive),-0.262,1.21 (inactive),-0.805 (inactive),-1.97
COc1ccc(C(O)C2C=CC3C(=O)NC(=O)C3N2Nc2ccc(Cl)cc2Cl)c2ccccc12 (stereo not given),-0.181,-1.74 (inactive),-1.13 (inactive),1.01 (inactive),-0.525 (inactive),0.767,-0.0757,-0.392,0.275,0.461,-0.866 (inactive),0.379,2.37 (inactive),1.44 (inactive),-0.46 (inactive),1.78 (inactive),-0.101,-0.0689 (inactive),-5.63 (inactive),-1.58
CC(C)=CCCC(C)=CC(O)C1C=CC2C(=O)NC(=O)C2N1Nc1ccccn1 (stereo not given),0.827,-0.614 (inactive),-0.564 (inactive),-0.333 (inactive),-0.0179 (inactive),0.968,-0.154,1.61,1.53,2.08,-0.255 (inactive),-0.864,0.494 (inactive),-0.531 (inactive),-0.725 (inactive),-1.94 (inactive),0.585,-0.637 (inactive),-1.61 (inactive),-0.467
C=CCN1Cc2ccccc2[C@H]2OC(c3ccc(OCCCO)cc3)=N[C@@]2(CCS(=O)(=O)c2ccccc2)C1=O,1.07,-2.3 (inactive),0.477 (inactive),1.44 (inactive),-1.27 (inactive),0.22,0.275,0.695,1.26,1.28,-0.028 (inactive),0.607,30.4 (active),27.2 (active),1.47 (inactive),6 (inactive),-0.272,-0.697 (inactive),1.93 (inactive),0.119
COc1ccc([Si](C)(C)[C@H]2[C@H](CCO)O[C@@]3(C(=O)N(Cc4cccc(N(C=O)c5ccccc5)c4)c4ccccc43)[C@@H]2C)cc1,0.313,-6.26 (inactive),-0.914 (inactive),-0.417 (inactive),-1.56 (inactive),1.21,-0.018,0.939,1.01,1.78,2.15 (inactive),-0.339,2.24 (inactive),2.47 (inactive),1.1 (inactive),1.82 (inactive),1.91,-1.31 (inactive),0.451 (inactive),0.00518
COC(=O)[C@@]1(Cc2ccc(F)cc2)[C@H]2c3cc(C(=O)N4CCCC4)n(Cc4ccccn4)c3C[C@H]2CN1C(=O)c1ccccc1,0.739,-1.56 (inactive),0.261 (inactive),0.966 (inactive),1.35 (inactive),0.498,0.522,-0.578,0.738,-0.138,-1.9 (inactive),0.0479,2.2 (inactive),0.404 (inactive),0.893 (inactive),0.987 (inactive),0.0347,0.553 (inactive),-1.33 (inactive),-2.47
O=C1C[C@@](C(=O)NCc2ccccc2)(c2ccc([N+](=O)[O-])cc2)[C@@H](c2ccc(CO)cc2)N1C1CCCCC1,0.203,-4.1 (inactive),-0.967 (inactive),0.531 (inactive),-0.932 (inactive),-0.0057,0.333,0.944,0.812,0.998,1.09 (inactive),0.857,0.661 (inactive),-0.881 (inactive),-0.436 (inactive),-0.877 (inactive),1.58,-0.522 (inactive),0.333 (inactive),0.0696
CC(C)C[C@@H]1NC(=O)[C@@]23C(=O)N[C@@H](Cc4ccccc4)C2[C@H](C)[C@@]2(C)O[C@H]2C3/C=C/C/C=C\CNC(=O)CNC1=O (stereo not given in full),-0.0717,-1.91 (inactive),0.0738 (inactive),-1.05 (inactive),-0.767 (inactive),0.228,-0.179,-0.507,0.939,0.214,-0.815 (inactive),-0.0832,0.917 (inactive),0.0107 (inactive),-0.023 (inactive),0.329 (inactive),0.208,1.82 (inactive),1.2 (inactive),-0.441
O=C1O[C@@H](c2ccccc2)[C@@H](c2ccccc2)N2[C@@H](c3ccccc3OCCO)[C@]3(C(=O)Nc4ccc(C#CCCO)cc43)[C@@H](C(=O)NC[C@H](O)c3ccccc3)[C@H]12,0.381,-0.908 (inactive),0.191 (inactive),-0.402 (inactive),0.717 (inactive),1.63,1.17,1.49,1.86,1.94,0.54 (inactive),1.63,1.54 (inactive),0.913 (inactive),-1.33 (inactive),1.28 (inactive),-0.471,1.59 (inactive),0.462 (inactive),0.689
CCC(CC)C(O)C1C=CC2C(=O)N(c3ccccc3)C(=O)C2N1Nc1ccccc1F (stereo not given),0.0501,-1.14 (inactive),-0.615 (inactive),-0.62 (inactive),0.492 (inactive),0.292,-0.0044,0.838,0.597,-0.455,-0.372 (inactive),0.0315,0.834 (inactive),0.412 (inactive),0.164 (inactive),0.584 (inactive),-0.364,0.223 (inactive),-0.0786 (inactive),-0.39
C=C(COC)C(=O)CC[C@@H](OC(=O)c1ccccc1-c1ccccc1C(=O)O)c1ccc(OCCO)cc1,0.238,-0.043 (inactive),-0.147 (inactive),0.727 (inactive),1.36 (inactive),-0.986,0.0018,-0.0281,1.15,1.86,-0.172 (inactive),0.712,10.8 (active),0.971 (inactive),0.489 (inactive),0.381 (inactive),-0.528,0.849 (inactive),-0.245 (inactive),-1.32
CCOC(=O)C1=C[C@@H](C(C)(C)C)N(S(=O)(=O)c2ccc(C)cc2)[C@H]1c1ccc(C#N)cc1,0.327,-3.61 (inactive),0.261 (inactive),-0.228 (inactive),0.624 (inactive),0.948,0.0785,0.855,1.57,-0.264,-1.02 (inactive),0.337,3.01 (inactive),1.33 (inactive),-0.217 (inactive),0.905 (inactive),-0.561,-0.642 (inactive),-0.508 (inactive),1.11
NC(=O)N1C(=O)C2C(C1=O)C1C=C(CCCO)C2C(c2ccc(CN3CCCC3)cc2)N1Cc1cc2c(cc1Br)OCO2 (stereo not given),-0.0793,-1.34 (inactive),-0.607 (inactive),-0.205 (inactive),-0.274 (inactive),-0.0077,-0.322,0.283,0.479,1.13,-0.272 (inactive),-0.276,1.69 (inactive),0.446 (inactive),0.604 (inactive),0.211 (inactive),0.106,-1.07 (inactive),0.731 (inactive),0.46
